The test system of assay [1] is DLD1. Put plainly: cell viability (CellTiter-Glo) relative to plate median (fraction of plate median); higher = more viable cells. The settings on record: 5 µM; treatment time 24 h; reporter: 7TFP. The essentials:
(§1)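 Library compounds were added at a final concentration of 5 µM for 24 h to colorectal cancer cells stably transduced with a lentiviral TCF/Wnt firefly luciferase reporter. Reported values are firefly luciferase or CellTiterGlo luminescence, normalised per well to the plate median. Each value averages two independent replicates.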
On the technique in general: Cellular ATP, detected with luciferase, serves as a proxy for viable cell number.

For assay [2], the system named is HCT116. The assay is described as above. The settings on record: 5 µM; treatment time 24 h; reporter: TCF4/Wnt. The essentials: as §1
In assay [3] the test system is SW480. The assay is described as above. To be noted: 5 µM; treatment time 24 h; reporter: 7TFP. The essentials: as §1
Assay [4] concerns DLD1. Description: TCF/Wnt firefly luciferase reporter signal relative to plate median (fraction of plate median); higher = higher Wnt reporter signal. The settings on record: 5 µM; treatment time 24 h; reporter: 7TFP. The essentials: as §1
For orientation: In a reporter assay the amount or activity of a reporter protein is the signal.

The test system of assay [5] is SW480. The description is as above. To be noted: 5 µM; treatment time 24 h; reporter: 7TFP. The essentials: as §1

± gives the standard deviation of the averaged measurements.

As to `C[C@H]1CC[C@@H](C(C)(C)O)CC2=C1CC[C@@H]2C`, the cell viability in assay [1] was found to be 0.964 ± 0.079; in assay [2], 1.025 ± 0.0071; in assay [3] it was 0.9715 ± 0.0078. In addition, the “TCF/Wnt firefly luciferase reporter signal” value in assay [4] came out at 0.907 ± 0.11; in assay [5], 0.86 ± 0.016.
Turning to `COc1ccnc(C[S+]([O-])c2nc3cc(OC(F)F)ccc3[nH]2)c1OC` (stereo not given), the cell viability in assay [1] was found to be 0.961 ± 0.0042; in assay [2] it was 1.03 ± 0.014; in assay [3], 0.974 ± 0.036. In addition, the entries for the “TCF/Wnt firefly luciferase reporter signal” value in assay [4] and in assay [5] were 1.06 ± 0.05 and 1.05 ± 0.071, respectively.
Take `Cc1c(OCC(F)(F)F)ccnc1C[S+]([O-])c1nc2ccccc2[nH]1` (stereo not given): the cell viability turned out to be 1.07 ± 0.14 in assay [1], 1.02 ± 0.061 in assay [2] and 0.932 ± 0.0014 in assay [3]. Besides, the “TCF/Wnt firefly luciferase reporter signal” value in assay [4] was 1.09 ± 0.021; in assay [5], 0.959 ± 0.011.
Turning to `O=C(Nc1ccc([N+](=O)[O-])cc1Cl)c1cc(Cl)ccc1O`, the cell viability was 0.764 ± 0.05 in assay [1], 0.614 ± 0.13 in assay [2] and 0.779 ± 0.3 in assay [3]. Moreover, the “TCF/Wnt firefly luciferase reporter signal” value is 0.92 ± 0.064 in assay [4] and 0.964 ± 0.22 in assay [5].
Consider `CCN(CC)CCNC(=O)c1cc(Cl)c(N)cc1OC`, for which the figures for the cell viability in assay [1], in assay [2] and in assay [3] were 1 ± 0.037, 1.04 ± 0.066 and 0.993 ± 0.025, respectively. Also, the entries for the “TCF/Wnt firefly luciferase reporter signal” value in assay [4] and in assay [5] were 1.14 ± 0.05 and 1 ± 0.069, respectively.
With `CCCCNc1ccc(C(=O)OCCN(C)C)cc1`, the cell viability in assay [1] is 1.04 ± 0.042; in assay [2], 1.12 ± 0.085; in assay [3], 1.02 ± 0.035. Further, the entries for the “TCF/Wnt firefly luciferase reporter signal” value in assay [4] and in assay [5] were 1.1 ± 0.035 and 0.973 ± 0.0085, respectively.
With `CC1=C(C(=O)O)N2C(=O)[C@@H](NC(=O)[C@H](N)C3=CCC=CC3)[C@H]2SC1`, the cell viability in assay [1] amounted to 0.978 ± 0.073; in assay [2], 0.958 ± 0.018; in assay [3] it was 0.948 ± 0.021. The figures for the “TCF/Wnt firefly luciferase reporter signal” value in assay [4] and in assay [5] were 1.01 ± 0.09 and 1.02 ± 0.021, respectively.
As to `CC(C)(S)[C@@H](N)C(=O)O`, the results for the cell viability in assay [1], in assay [2] and in assay [3] were 0.991 ± 0.027, 0.956 ± 0.13 and 0.9765 ± 0.0092, respectively. Moreover, the results for the “TCF/Wnt firefly luciferase reporter signal” value in assay [4] and in assay [5] were 1.09 ± 0.014 and 1.16 ± 0.11, respectively.
With `CCOC(=O)c1ncn2c1CN(C)C(=O)c1cc(F)ccc1-2`, the cell viability in assay [1] amounted to 0.944 ± 0.045; in assay [2] it was 1.03; in assay [3], 0.952 ± 0.025. The “TCF/Wnt firefly luciferase reporter signal” value came to 0.996 ± 0.02 in assay [4] and 0.993 ± 0.0099 in assay [5].
With `COc1cc(O)c(C(=O)c2ccccc2)cc1O`, the values for the cell viability in assay [1], in assay [2] and in assay [3] were 0.889 ± 0.07, 0.84 ± 0.17 and 1.07 ± 0.15, respectively. The figures for the “TCF/Wnt firefly luciferase reporter signal” value in assay [4] and in assay [5] were 0.891 ± 0.28 and 0.845 ± 0.12, respectively.
The matching figures for `CC(C)(C(=O)O)c1ccc(C(O)CCCN2CCC(C(O)(c3ccccc3)c3ccccc3)CC2)cc1` (stereo not given): 1.05 ± 0.078, 0.899 ± 0.049, 1.055 ± 0.0071, 1.05 ± 0.028 and 1.13.
For the compound `O=c1c(O)c(-c2ccc(O)cc2)oc2ccccc12`, the cell viability is 0.975 ± 0.05 in assay [1], 1.16 ± 0.05 in assay [2] and 1.01 ± 0.034 in assay [3]. Moreover, the entries for the “TCF/Wnt firefly luciferase reporter signal” value in assay [4] and in assay [5] were 1.05 ± 0.028 and 0.957 ± 0.047, respectively.
For `CC(C)CCC[C@@H](C)[C@H]1CC[C@H]2[C@@H]3CC(=O)[C@H]4C[C@@H](O)CC[C@]4(C)[C@H]3CC[C@]12C` [5alpha-CHOLESTAN-3beta-OL-6-ONE], the cell viability is 0.985 ± 0.05 in assay [1], 1.01 ± 0.014 in assay [2] and 1.015 ± 0.0071 in assay [3]. Moreover, the entries for the “TCF/Wnt firefly luciferase reporter signal” value in assay [4] and in assay [5] were 0.904 ± 0.15 and 0.874 ± 0.047, respectively.
Consider `C=CCc1ccc(OC(=O)c2ccccc2)c(OC)c1`, for which the cell viability in assay [1] is 1.02 ± 0.14; in assay [2], 1.07 ± 0.05; in assay [3], 1.02 ± 0.063. Also, the “TCF/Wnt firefly luciferase reporter signal” value in assay [4] amounted to 1.22 ± 0.014; in assay [5] it was 1 ± 0.14.
`CC(C)c1ccc2c(c1)CC[C@H]1[C@](C)(CN)CCC[C@]21C`: the cell viability was 1.04 ± 0.028 in assay [1], 1.07 ± 0.092 in assay [2] and 1.06 ± 0.028 in assay [3]. Also, the “TCF/Wnt firefly luciferase reporter signal” value in assay [4] turned out to be 1.18 ± 0.071; in assay [5] it was 1.03 ± 0.13.
The matching figures for `C=C[C@H]1CN2CC[C@H]1C[C@H]2[C@H](O)c1ccnc2ccc(OC)cc12`: 1.11 ± 0.035, 1.06 ± 0.021, 1.07 ± 0.092, 1.205 ± 0.0071 and 0.983 ± 0.11.
Take `CCC(Cc1c(I)cc(I)c(N)c1I)C(=O)O` (stereo not given): the cell viability in assay [1] came to 1.08 ± 0.057; in assay [2], 1.05 ± 0.035; in assay [3] it was 1.07 ± 0.028. For the same compound, the “TCF/Wnt firefly luciferase reporter signal” value in assay [4] came to 1.035 ± 0.0071; in assay [5] it was 1.04 ± 0.035.
For `O=c1c(O)cc([C@H]2Oc3cc(O)cc(O)c3C[C@H]2O)cc2c([C@H]3Oc4cc(O)cc(O)c4C[C@H]3O)cc(O)c(O)c12`, the cell viability in assay [1] worked out at 0.934 ± 0.033; in assay [2], 1.01 ± 0.02; in assay [3], 0.966 ± 0.02. Moreover, the “TCF/Wnt firefly luciferase reporter signal” value in assay [4] was 0.949 ± 0.044; in assay [5] it was 1.04 ± 0.1.
As to `Cc1cccc(C)c1NC(=O)C1CCCCN1C` (stereo not given), the values for the cell viability in assay [1], in assay [2] and in assay [3] were 1 ± 0.078, 0.959 ± 0.1 and 0.971 ± 0.035, respectively. In addition, the “TCF/Wnt firefly luciferase reporter signal” value in assay [4] amounted to 1.05 ± 0.035; in assay [5] it was 1.04 ± 0.12.
For the compound `CC[C@H]1OC(=O)[C@H](C)[C@@H](O[C@H]2C[C@@](C)(OC)[C@@H](O)[C@H](C)O2)[C@H](C)[C@@H](O[C@@H]2O[C@H](C)C[C@H](N(C)C)[C@H]2O)[C@](C)(O)C[C@@H](C)[C@@H]2N[C@@H](COCCOC)O[C@H]([C@H]2C)[C@]1(C)O`, the values for the cell viability in assay [1], in assay [2] and in assay [3] were 1.02 ± 0.049, 0.991 ± 0.027 and 0.931 ± 0.0028, respectively. In addition, the “TCF/Wnt firefly luciferase reporter signal” value in assay [4] stood at 0.975 ± 0.05; in assay [5], 0.998 ± 0.045.
In the case of `CN(C)CCCC1(c2ccc(F)cc2)OCc2cc(C#N)ccc21` (stereo not given), the results for the cell viability in assay [1], in assay [2] and in assay [3] were 1.02 ± 0.044, 1.01 ± 0.061 and 0.996 ± 0.048, respectively. The “TCF/Wnt firefly luciferase reporter signal” value in assay [4] amounted to 0.964 ± 0.0014; in assay [5] it was 1.01 ± 0.1.
The matching figures for `CC1=C2C(O)C(=O)OC3CC4C(C)(C)C(=O)C=C[C@]4(C)C(CC1)[C@]23C` (stereo not given in full): 0.931 ± 0.015, 0.97 ± 0.13, 1.015 ± 0.0071, 1.01 ± 0.14 and 1.14 ± 0.05.
On to `CN(C)CCCN1c2ccccc2CCc2ccc(Cl)cc21`, for which the figures for the cell viability in assay [1], in assay [2] and in assay [3] were 1.04, 0.984 ± 0.051 and 1.06 ± 0.021, respectively. Further, the “TCF/Wnt firefly luciferase reporter signal” value in assay [4] is 1.06 ± 0.1; in assay [5], 1.01 ± 0.055.
With `COC(=O)[C@H]1[C@H]2C[C@H]3c4[nH]c5ccccc5c4CCN3C[C@@H]2CC[C@@H]1O`, the cell viability in assay [1] is 0.988 ± 0.06; in assay [2], 0.984 ± 0.066; in assay [3], 1.06 ± 0.014. For the same compound, the “TCF/Wnt firefly luciferase reporter signal” value in assay [4] is 1.01 ± 0.039; in assay [5] it was 1.06 ± 0.028.
For `CN(C/C=C/C#CC(C)(C)C)Cc1cccc2ccccc12`, the cell viability in assay [1] was 1.04 ± 0.18; in assay [2] it was 1.04 ± 0.014; in assay [3], 1.03 ± 0.035. Besides, the “TCF/Wnt firefly luciferase reporter signal” value turned out to be 1.21 ± 0.042 in assay [4] and 1.07 ± 0.2 in assay [5].
`Cc1ccc(/C(=C\CN2CCCC2)c2ccccn2)cc1`: the cell viability in assay [1] amounted to 0.984 ± 0.037; in assay [2], 0.968 ± 0.088; in assay [3], 0.945 ± 0.048. The “TCF/Wnt firefly luciferase reporter signal” value came to 0.886 ± 0.064 in assay [4] and 0.956 ± 0.091 in assay [5].
Turning to `NS(=O)(=O)c1ccc(S(=O)(=O)Nc2cccc3c(Cl)c[nH]c23)cc1` [indisulam], the values for the cell viability in assay [1], in assay [2] and in assay [3] were 1.04 ± 0.028, 0.747 ± 0.07 and 0.926 ± 0.0028, respectively. In addition, the “TCF/Wnt firefly luciferase reporter signal” value in assay [4] came to 1.17 ± 0.014; in assay [5] it was 1.1 ± 0.15.
`CC(=O)OC/C=C(\C)CC/C=C(\C)CC/C=C(\C)CC/C=C(\C)CC/C=C(\C)CC/C=C(\C)CC/C=C(\C)CC/C=C(\C)CCC=C(C)C`: the cell viability in assay [1] worked out at 1.04 ± 0.042; in assay [2], 0.96 ± 0.085; in assay [3], 1.06 ± 0.028. Moreover, the “TCF/Wnt firefly luciferase reporter signal” value is 0.807 ± 0.072 in assay [4] and 1.02 ± 0.057 in assay [5].
With `c1coc(CNc2ncnc3[nH]cnc23)c1`, the cell viability worked out at 0.913 ± 0.09 in assay [1], 0.845 ± 0.17 in assay [2] and 0.958 ± 0.04 in assay [3]. Moreover, the “TCF/Wnt firefly luciferase reporter signal” value in assay [4] was determined as 0.996 ± 0.1; in assay [5], 1.04 ± 0.042.
Taken in the same sequence, the figures for `COc1c(O)cccc1O` were 0.99 ± 0.042, 0.962 ± 0.17, 1.01, 1.16 ± 0.05 and 1.06 ± 0.021.

(Values after the supplement of paper PMC6522484.)
